Among the test systems are SR leukemia; RPMI-8226 leukemia; OVCAR-8 ovarian; OVCAR-5 ovarian; OVCAR-4 ovarian; SK-OV-3 ovarian; IGROV1 ovarian; OVCAR-3 ovarian; HS 578T breast; NCI/ADR-RES ovarian; T-47D breast; BT-549 breast; MDA-MB-435 melanoma; SW-620 colon; MCF7 breast; HCT-116 colon; HCC-2998 colon; KM12 colon; MDA-MB-468 breast.
Common to all, as to test: NCI-60 one-dose screen, 48 h (100 = growth as untreated, 0 = no growth, -100 = all killed)
Common to all, as to settings: 10 µM unless noted

Compounds without any hit were thinned out: in the full panel of roughly 83,000, 20% have a hit.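 48-hour exposure, single concentration, 96-well plates; percent growth endpoint where 0 means no net growth. Active: below 10.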 Values without a mark were called inactive. Active and inactive are the calls of the source.

As for `CCCCn1c(O)c(N=Nc2nc(-c3cc4ccccc4oc3=O)cs2)c2cc(Br)ccc21`, the growth in the assay on SR leukemia is 103%; in the assay with RPMI-8226 leukemia it was 108%; with OVCAR-8 ovarian, 113%; in the assay on OVCAR-5 ovarian, 96.2%; in the assay on OVCAR-4 ovarian, 111%; with SK-OV-3 ovarian, 124%. In addition, the growth in the assay on IGROV1 ovarian is 114%; in the assay on OVCAR-3 ovarian, 99.1%; with HS 578T breast, 108%; in the assay on NCI/ADR-RES ovarian, 102%; in the assay on T-47D breast, 107%; in the assay with BT-549 breast, 132%. For the same molecule, the growth in the assay with MDA-MB-435 melanoma is 111%; with SW-620 colon, 114%; with MCF7 breast, 89.8%; in the assay with HCT-116 colon it was 107%; in the assay with HCC-2998 colon, 111%; in the assay with KM12 colon, 114%. Further, the growth in the assay with MDA-MB-468 breast was 113%.

As to `O=C(Cn1nc(-c2ccccc2)ccc1=O)N/N=C/c1ccc(N2CCOCC2)cc1`, the growth was 85.9% with SR leukemia; 87.8% in the assay on RPMI-8226 leukemia; 102% in the assay with OVCAR-8 ovarian; 107% in the assay with OVCAR-5 ovarian; 93.9% in the assay on OVCAR-4 ovarian; 107% with SK-OV-3 ovarian. Also, the growth was 113% in the assay on IGROV1 ovarian; 103% with OVCAR-3 ovarian; 86.6% in the assay on HS 578T breast; 95.5% in the assay with NCI/ADR-RES ovarian; 69.4% with T-47D breast; 121% with BT-549 breast. Also, the growth is 97.6% with MDA-MB-435 melanoma; 102% in the assay with SW-620 colon; 83.8% in the assay on MCF7 breast; 103% with HCT-116 colon; 113% with HCC-2998 colon; 102% with KM12 colon. For the same molecule, the growth in the assay on MDA-MB-468 breast is 104%.

In the case of `Nc1nnc(-c2c[nH]c3ccc(Br)cc23)c(-c2c[nH]c3ncc(Br)cc23)n1`, the growth with SR leukemia is 23.6%; in the assay with RPMI-8226 leukemia it was 19.6%; with OVCAR-8 ovarian it was 34.3%; in the assay on OVCAR-5 ovarian, 59%; with OVCAR-4 ovarian, 33.6%; in the assay with SK-OV-3 ovarian it was 37.6%. In addition, the growth with IGROV1 ovarian was 22%; in the assay with OVCAR-3 ovarian it was 62.4%; with HS 578T breast, 48.8%; with NCI/ADR-RES ovarian, 78.6%; in the assay on T-47D breast, 16.7%; with BT-549 breast, 35.4%. For the same molecule, the growth in the assay on MDA-MB-435 melanoma is 30.3%; in the assay on SW-620 colon, 50.2%; with MCF7 breast it was 12.3%; in the assay with HCT-116 colon, 17.1%; in the assay with HCC-2998 colon, 48.5%; in the assay with KM12 colon, 32.6%. Moreover, the growth in the assay with MDA-MB-468 breast was 26.1%.

As to `Cn1cc(NC(=O)c2cc(NC(=O)c3ccc(C#Cc4ccccc4)cc3)cn2C)cc1C(=O)NCCCN1CCOCC1`, the growth was -34.3% (active) in the assay on SR leukemia; -42.6% (active) with RPMI-8226 leukemia; 38.9% in the assay on OVCAR-8 ovarian; 83.2% in the assay on OVCAR-5 ovarian; 63% in the assay with OVCAR-4 ovarian; 83.2% in the assay on SK-OV-3 ovarian. The growth with IGROV1 ovarian is 66.8%; with OVCAR-3 ovarian, 46%; in the assay with HS 578T breast it was 95.9%; in the assay with NCI/ADR-RES ovarian it was 90%; in the assay on T-47D breast it was 22.2%; in the assay on BT-549 breast it was 73.5%. Besides, the growth in the assay on MDA-MB-435 melanoma is -56.6% (active); with SW-620 colon, -44.3% (active); in the assay with MCF7 breast it was -93.1% (active); in the assay with HCT-116 colon, -87.3% (active); in the assay on HCC-2998 colon, -56% (active); with KM12 colon, 3.14% (active). The growth in the assay with MDA-MB-468 breast was -69.7% (active).

Turning to `CN(C)CCCNC(=O)c1cc(NC(=O)c2cc(NC(=O)c3ccc(C#Cc4ccccc4)cc3)cn2C)cn1C`, the growth is -46.3% (active) in the assay with SR leukemia; -49% (active) with RPMI-8226 leukemia; -0.647% (active) in the assay on OVCAR-8 ovarian; 36.8% in the assay with OVCAR-5 ovarian; 43.6% in the assay with OVCAR-4 ovarian; 46.5% in the assay with SK-OV-3 ovarian. Moreover, the growth with IGROV1 ovarian is 34.3%; with OVCAR-3 ovarian, -2.81% (active); in the assay on HS 578T breast, 31.7%; with NCI/ADR-RES ovarian it was 56.6%; in the assay with T-47D breast it was -14.9% (active); in the assay on BT-549 breast, -15% (active). Further, the growth in the assay on MDA-MB-435 melanoma was -63.3% (active); in the assay with SW-620 colon, -12.9% (active); with MCF7 breast it was -93.3% (active); with HCT-116 colon it was -92.4% (active); in the assay with HCC-2998 colon, -90.7% (active); with KM12 colon, -64% (active). Besides, in the assay with MDA-MB-468 breast, the growth was -93.8% (active).

In the case of `O=C(NN1C(=O)/C(=C/C=C/c2ccc([N+](=O)[O-])o2)SC1=S)c1ccc(Cl)cc1`, the growth in the assay on SR leukemia was 4.16% (active); in the assay on RPMI-8226 leukemia it was -23.8% (active); in the assay with OVCAR-8 ovarian, -78.2% (active); with OVCAR-5 ovarian, -97.7% (active); in the assay with OVCAR-4 ovarian, -98.9% (active); in the assay with SK-OV-3 ovarian, -99.6% (active). For the same molecule, the growth was -92.9% (active) in the assay on IGROV1 ovarian; -98% (active) in the assay with OVCAR-3 ovarian; -18.4% (active) in the assay on HS 578T breast; -42.6% (active) in the assay with NCI/ADR-RES ovarian; -91.2% (active) with T-47D breast; -91.1% (active) in the assay with BT-549 breast. In addition, the growth is -86.2% (active) in the assay with MDA-MB-435 melanoma; -80.9% (active) in the assay on SW-620 colon; -60% (active) with MCF7 breast; -76.1% (active) in the assay with HCT-116 colon; -96.2% (active) in the assay on HCC-2998 colon; -93% (active) with KM12 colon. Besides, in the assay on MDA-MB-468 breast, the growth was -85.9% (active).

The values above are taken from PubChem BioAssay (NCI).
